The assay deals with TYKNU. Briefly: fractional viability relative to vehicle; TYKNU is a high-grade serous ovarian cancer line; higher = less growth inhibition. The conditions noted are these: 72 h, genotype: OPA1 knockout (sgOPA1 #2). In short, it runs like this:
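TYKNU control cells or lentiCRISPRv2 knockout derivatives were seeded at 500 cells per well into drug-stamped 384-well plates holding a ~2100-compound library at 2 or 10 μM, in duplicate. Cells were grown at 37 °C in 5% CO2 in RPMI 1640 with 10% FBS, and drug treatment lasted 72 h. Viability was read by Cell Titer Glo luminescence. Duplicate treatment wells were averaged and normalised to duplicate control wells from the same plate position.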

For 37 compounds, fractional viability results are on record in the supplement of paper PMC5919970.

Where a name gives a salt, the structure may show the parent alone. In all, about 2,000 compounds were measured (“fractional viability relative to vehicle”: median about 0.92, lowest 2% from about 0.11 on). Only a selection was taken, and the lowest values are over-represented in it overall.

Consider `Cc1ccc([N+](=O)[O-])cc1S(=O)(=O)N(C)/N=C/c1cnc2ccc(Br)cn12`, for which the fractional viability by setting is: (2uM) 0.428; (10uM) 0.422.

Consider `CN1CCN(c2ccc3nc(-c4c(N)c5c(F)cccc5[nH]c4=O)[nH]c3c2)CC1` [Dovitinib (TKI258) Lactate], for which the fractional viability (2uM) was 0.815 and the fractional viability (10uM) is 0.0801.

Take `CC(=O)[C@]1(O)Cc2c(O)c3c(c(O)c2[C@@H](O[C@H]2C[C@H](N)[C@H](O)[C@H](C)O2)C1)C(=O)c1ccccc1C3=O` [Idarubicin HCl]: the fractional viability was found to be 0.56 (2uM) and 0.0586 (10uM).

`COc1cc2ncnc(Oc3ccc(CC(=O)Nc4cnn(C(C)C)c4)cc3)c2cc1OC`: the fractional viability is, setting by setting: (2uM) 0.949; (10uM) 0.942.

Take `CC(C)(C)c1ccc(S(=O)(=O)NCc2ccc(C(=O)Nc3cccnc3)cc2)cc1`: the fractional viability by setting is: (2uM) 0.306; (10uM) 0.165.

As for `Cc1noc(C)c1-c1ccc(-c2cc(C(N)=O)c(NC(N)=O)s2)c(O[C@H]2CCNC2)c1`, the fractional viability runs as follows: (2uM) 0.847; (10uM) 0.778.

`CCc1ccc(OCc2ccccc2C(=O)Nc2ccc3nc(C)cc(N)c3c2)cc1`: the fractional viability (2uM) worked out at 0.16 and the fractional viability (10uM) was 0.0251.

As for `CCCCCOc1ccc(-c2ccc(-c3ccc(C(=O)N[C@H]4C[C@@H](O)[C@@H](O)NC(=O)[C@@H]5[C@@H](O)[C@@H](C)CN5C(=O)[C@H]([C@@H](C)O)NC(=O)[C@H]([C@H](O)[C@@H](O)c5ccc(O)cc5)NC(=O)[C@@H]5C[C@@H](O)CN5C(=O)[C@H]([C@@H](C)O)NC4=O)cc3)cc2)cc1`, the fractional viability turned out to be 1.02 (2uM) and 0.857 (10uM).

As for `CCN(CC)CCCC(C)Nc1nc(C)cc(Nc2ccc3nc(C)cc(N)c3c2)n1` (centres undefined), the fractional viability (2uM) stood at 0.891 and the fractional viability (10uM) worked out at 0.898.

Regarding `C=CC(=O)Nc1cccc(Oc2nc(Nc3ccc(N4CCN(C)CC4)cc3)ncc2Cl)c1`, the fractional viability came out at 0.825 (2uM) and 0.5 (10uM).

In the case of `COc1cc(OC)c(C(=O)CCCN2CCCC2)c(OC)c1` [Buflomedil HCl], the fractional viability is, setting by setting: (2uM) 0.851; (10uM) 0.685.

As for `Nc1nc(Nc2ccc3c(c2)CCC(N2CCCC2)CC3)nn1-c1cc2c(nn1)-c1ccccc1CCC2` (centres undefined), the fractional viability by setting is: (2uM) 0.566; (10uM) 0.0864.

As for `Clc1ccc(NN=C(c2ccccc2)c2ccccn2)nc1`, the fractional viability reads like this: (2uM) 0.229; (10uM) 0.0582.

In the case of `Cc1cc(C)c(CNC(=O)c2cc(-c3ccc(N4CCN(C)CC4)nc3)cc3c2c(C)cn3C(C)C)c(=O)[nH]1`, the fractional viability turned out to be 0.878 (2uM) and 0.945 (10uM).

On to `c1nc2c(NC3CCCCC3)nc(Nc3ccc(N4CCOCC4)cc3)nc2[nH]1` [Reversine], for which the fractional viability reads like this: (2uM) 0.571; (10uM) 0.342.

As for `COc1ccc(CCNCc2ccc(OCc3ccc(Cl)nc3)c(OC)c2)cc1OC`, the fractional viability runs as follows: (2uM) 1.04; (10uM) 0.914.

On to `CN1CCN(C2CCN(C(=O)Nc3cc(Oc4ccc(NC(=O)C5(C(=O)Nc6ccc(F)cc6)CC5)c(F)c4)ccn3)CC2)CC1` [Golvatinib (E7050)], for which the fractional viability reads like this: (2uM) 0.92; (10uM) 0.485.

As to `Cc1nc(N(C)C(=O)Cc2ccc(-c3ccccn3)cc2)sc1S(N)(=O)=O` [Pritelivir (BAY 57-1293)], the fractional viability reads like this: (2uM) 0.924; (10uM) 0.791.

Consider `Cc1cncc(CN2CCC(=C3c4ccc(Cl)cc4CCc4cccnc43)CC2)c1` [Rupatadine Fumarate], for which the fractional viability by setting is: (2uM) 1.06; (10uM) 0.915.

For the compound `CN(C)CCOc1ccc(-c2nc(-c3ccncc3)c(-c3ccc4c(c3)CC/C4=N\O)[nH]2)cc1`, the fractional viability was found to be 0.833 (2uM) and 0.0595 (10uM).

For the compound `Cc1ccc(Nc2nccc(N(C)c3ccc4c(C)n(C)nc4c3)n2)cc1S(N)(=O)=O` [Pazopanib], the fractional viability amounted to 1.14 (2uM) and 0.605 (10uM).

On to `C=CC(=O)Nc1cc(Nc2nccc(-c3c[nH]c4ccccc34)n2)c(OC)cc1N(C)CCN(C)C`, for which the fractional viability by setting is: (2uM) 0.542; (10uM) 0.0815.

In the case of `O=C(Nc1cccc(Cl)c1)c1ccccn1`, the fractional viability reads like this: (2uM) 1.19; (10uM) 1.02.

For `COc1cc2c(cc1OC)CC(=O)N(CCCN(C)C[C@H]1Cc3cc(OC)c(OC)cc31)CC2` [Ivabradine HCl], the fractional viability came out at 1.02 (2uM) and 0.967 (10uM).

As for `CCOc1cc(C(C)(C)C)ccc1C1=N[C@@](C)(c2ccc(Cl)cc2)[C@@](C)(c2ccc(Cl)cc2)N1C(=O)N1CCN(CCCS(C)(=O)=O)CC1`, the fractional viability by setting is: (2uM) 0.49; (10uM) 0.469.

With `C=C1[C@H](CO)[C@@H](O)C[C@@H]1n1cnc2c(=O)[nH]c(N)nc21` [Entecavir Hydrate], the fractional viability was found to be 1.01 (2uM) and 0.935 (10uM).

On to `COc1ccc(-n2c(SCCCN3C(=O)c4cccc5cccc(c45)C3=O)nnc2-c2ccncc2)cc1`, for which the fractional viability came to 0.913 (2uM) and 0.874 (10uM).

Take `COc1ccc(/C=C\c2cc(OC)c(OC)c(OC)c2)cc1O` [Combretastatin A4]: the fractional viability is, setting by setting: (2uM) 0.313; (10uM) 0.292.

As to `Cn1c(=O)c(F)c(Nc2ccc(I)cc2F)c2c(=O)n(C[C@@H](O)CO)cnc21`, the fractional viability came to 0.516 (2uM) and 0.403 (10uM).

Take `CN1CCN(c2ccc3nc(-c4c(N)c5c(F)cccc5[nH]c4=O)[nH]c3c2)CC1` [Dovitinib (TKI-258, CHIR-258)]: the fractional viability is, setting by setting: (2uM) 0.815; (10uM) 0.25.

With `COC(=O)c1ccc2c(c1)NC(=O)/C2=C(\Nc1ccc(N(C)C(=O)CN2CCN(C)CC2)cc1)c1ccccc1` [Nintedanib (BIBF 1120)], the fractional viability is, setting by setting: (2uM) 1.32; (10uM) 0.372.

Take `CC(C)NCC(O)COc1cccc2ccccc12` (centres undefined) [Propranolol HCl]: the fractional viability runs as follows: (2uM) 0.809; (10uM) 1.12.

For the compound `N[C@H]1CC[C@H](N[C@@H]2C[C@H]2c2ccccc2)CC1`, the fractional viability runs as follows: (2uM) 0.794; (10uM) 0.89.

Take `CCCc1cc2c(N3CCN(C4=NCC(C)(C)S4)CC3)ncnc2s1` [MI-2 (Menin-MLL Inhibitor)]: the fractional viability (2uM) came to 0.828 and the fractional viability (10uM) was determined as 0.711.

In the case of `C=CC(=O)Nc1cccc(Nc2nc(Nc3ccc(NC4CN(CCF)C4)cc3OC)ncc2C(F)(F)F)c1`, the fractional viability runs as follows: (2uM) 0.897; (10uM) 0.432.

Turning to `Clc1cccc(CN=C2Nc3ccccc3NC23CCNCC3)c1` [Liproxstatin-1], the fractional viability (2uM) worked out at 0.816 and the fractional viability (10uM) turned out to be 0.729.

For the compound `Cc1nc2c(O)cccc2c(=O)[nH]1`, the fractional viability reads like this: (2uM) 0.925; (10uM) 0.903.
